Data reported in PubChem BioAssay AID504834 (National Center for Advancing Translational Sciences (NCATS), 2011).
The campaign covered roughly 320,000 compounds. About 22,000 (6.9%) were called active. Roughly 27% stayed inconclusive and do not appear here. The sample as a whole holds a higher share of actives than the screen did. Values without a mark were called inactive. Calls follow the shape of the dose curve; as a rule, active = well fitted inhibition curve with a large enough effect; inconclusive = small, poorly fitted or top-dose-only effect, or another doubt; inactive = no such curve, though single readings can be large or run the other way. Where a SMILES comes first, the peptide text is derived from it. [ ]: non-standard residue; d: D form. The star is where a group is joined. ξ: configuration not given here. Cbz = O=C(OCc1ccccc1)*; ξL = CC(C)CC(N)C(=O)O; ξP = O=C(O)C1CCCN1

test: Primary qHTS for delayed death inhibitors of the malarial parasite plastid, 96 hour incubation; conditions: P. falciparum luciferase reporter growth; series mostly up to 28.7 µM; activity change, negative = inhibition: at the top concentration
How it was run: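 Infected RBCs, 2% Hct / 0.05% parasitemia final; luciferase-reporter P. falciparum; cpd 96 h, 37 C, 5% CO2; luciferase detection reagent; luminescence.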
% is scaled to controls: 0 for no effect and ±100 for the full control effect; potency is read from the fitted curve at half-maximal effect.

| Compound | activity change, negative = inhibition | Potency |
| --- | --- | --- |
| COc1ccc(OC)c(/C=N/NC(=O)c2ccc[n+](CC(=O)c3ccccc3)c2)c1 | 13.8% |  |
| O=C(CSc1nc2ccccc2o1)N/N=C/c1ccccc1C(=O)O | 195% |  |
| Cc1nn(CC(=O)Nc2ccc(F)cc2)c(=O)c2ccccc12 | 19.5% |  |
| Cc1ccsc1C(=O)NCCc1ccco1 | 362% |  |
| CN(C)S(=O)(=O)c1ccc(NC(=O)N2CCOCC2)cc1 | 0% |  |
| CCOc1ccc2[nH]c3nc(SCC(=O)NC4CCCC4)nnc3c2c1 | 58.3% |  |
| CCCn1nc(C(=O)NNC(=O)CCOc2ccccc2OCC)c2ccccc2c1=O | 7.41% |  |
| O=C(CSc1nnc2n1CCCN2)c1ccccc1 | 78.5% |  |
| c1ccc(CCNC2CCCCCC2)cc1 | 38.6% |  |
| Cn1c(C(=O)N2CCCC(C(=O)NCc3ccccc3)C2)cc2sccc21 (stereo not given) | 21.5% |  |
| CCC(=O)Nc1ccc(Nc2nc(Cl)nc(Nc3ccc(NC(=O)CC)cc3)n2)cc1 | 11.2% |  |
| CCOc1ccc(CN2CCN(Cc3c[nH]c4ccccc34)CC2)cc1 | 0% |  |
| COc1ccc(C(=O)NCC2CCCCC2)cc1S(=O)(=O)N1CCCC1 | -107% |  |
| Cc1ccc2[nH]c3c(=O)n(CC(=O)NCCc4ccc(Cl)cc4)ncc3c2c1 |  | 13.1 µM (active) |
| CC(=O)NC(CC(=O)O)c1ccc(F)cc1 (stereo not given) | 137% |  |
| Cn1c(O)c(C=Nc2ccc3c(c2)CCC3)c(=O)n(C)c1=O | -0.84% |  |
| COc1ccc2[nH]c(C(=O)Nc3ccccc3Cl)cc2c1 | 103% |  |
| CC(C)[C@@H](NC(=O)OC(C)(C)C)C(=O)NCC1CCC(C(=O)N[C@@H](Cc2ccccc2)C(=O)O)CC1 (stereo not given in full) | -3.55% |  |
| CCOC(=O)C(C)n1cnc2c(nnn2-c2cccc(OC)c2)c1=O (stereo not given) | -28.3% |  |
| CCOc1ccc(NC(=O)c2ccc(NC(=O)C3CCCO3)cc2)cc1 (stereo not given) | -3.52% |  |
| COc1ccc(-n2cnnc2SCC(=O)Nc2cccc(S(N)(=O)=O)c2)cc1 | -2.69% |  |
| CC(C)CC(NC(=O)C1CCCN1C(=O)[C@@H](C)NC(=O)OCc1ccccc1)C(=O)NCC(N)=O (stereo not given in full) (Cbz-[dA][ξP][ξL]G-NH2) | 19.9% |  |
| O=S(=O)(NCCS(=O)(=O)N1CCN(c2ccccc2)CC1)c1ccc(F)cc1 | -0.305% |  |
| COc1ccc(C(CC(=O)Nc2ccc(C)cc2)NC(=O)C(F)(F)F)cc1 (stereo not given) | 22.6% |  |
| CN(CC(=O)Nc1ccc(F)c(F)c1F)C(=O)C1CC(=O)N(C2CCCC2)C1 (stereo not given) | 51.1% |  |

| Compound | activity change, negative = inhibition | Potency |
| --- | --- | --- |
| NC(=O)C1CCN(C(=O)c2ccc3c(=O)n(Cc4cccc(Br)c4)c(=S)[nH]c3c2)CC1 | 18.4% |  |
| O=C(CCNC(=O)C1CCN(S(=O)(=O)c2ccccc2)CC1)NC1CC1 | 41.2% |  |
| CCC(CC)COC(=O)C1=C(C)NC(=O)NC1c1ccc([N+](=O)[O-])cc1 (stereo not given) |  | 4.65 µM (active) |
| CCCCN(CC(=O)Nc1cccc(S(=O)(=O)N2CCCC2)c1)Cc1nc2ccccc2c(=O)[nH]1 |  | 5.86 µM (active) |
| Clc1ccc(-c2csc(-c3ccncc3)n2)cc1 |  | 0.185 µM (active) |
| Cc1c(C)n(Cc2ccc(Cl)cc2)c2ccc(C(=O)NCCCN3CCOCC3)cc12 | -20% |  |
| CCC(=O)c1ccc(OCC(=O)N(CC)CC2COc3ccccc3O2)cc1 (stereo not given) | -10.8% |  |
| Cc1cccc(N(C(=O)c2sc(C)nc2C)C(C(=O)NCC2CCCO2)c2ccccc2)c1 (stereo not given) | -28.1% |  |
| CCc1nc2sc3c(Cl)ncnc3c2c2c1CCCC2 | 16.4% |  |
| CCc1ccccc1NC(=O)/C(=C/c1ccccc1)c1ccccc1 |  | 8.28 µM (active) |
| Cc1ccc(NC(=O)COc2ccc(-n3ccnc3)cc2)cc1Cl |  | 2.94 µM (active) |
| NC(=O)c1cc(S(=O)(=O)N2CCCC2)ccc1OCc1ccc(F)cc1 | -13.7% |  |
| Cc1cccc(-n2c(SCC(=O)Nc3cccc(S(=O)(=O)NC4=NCCCCC4)c3)nc3ccccc3c2=O)c1C |  | 5.22 µM (active) |
| Cc1ccc(C(=O)N(CC(=O)NC2CCCC2)c2ccc(F)cc2)s1 | 8.88% |  |
| CCCN(c1ccc(C)cc1)c1nc(=O)c2cccnc2s1 |  | 6.57 µM (active) |
| CC(C)(C)N(CC#CCC(O)(c1ccccc1)C1CCCC1)CCO (stereo not given) | 1.1% |  |
| Cc1ccc(NC(=O)COC(=O)CNC(=O)c2ccc(Cl)cc2Cl)cc1S(=O)(=O)N1CCOCC1 | -9.37% |  |
| Cc1ccc(C)c(N2CCN(C(=O)CCCCn3c(=O)[nH]c4ccccc4c3=O)CC2)c1 | 8.49% |  |
| Cc1cc(C)c(S(=O)(=O)c2cc(F)ccc2C)c(=O)[nH]1 | 23.5% |  |
| COc1cc(N=Cc2c(O)c3ccccc3oc2=O)c(OC)cc1Cl | 2.3% |  |
| CCCOC1CCCN(C(=O)c2cc(COc3cncc(Cl)c3)on2)C1 (stereo not given) | 28.7% |  |
| Cc1[nH]c2ccc(C(=O)N3CCN(C)CC3)cc2c1C | 71.1% |  |
| CO[C@H]1[C@@H]2C=CO[C@@H](O[C@H]3O[C@@H](CO)[C@H](O)[C@@H](O)[C@@H]3O)[C@@H]2[C@@]2(CO)O[C@@H]12 | 36.1% |  |
| O=C(O)c1ccccc1NC(=S)NC(NC(=O)c1ccccc1[N+](=O)[O-])C(Cl)(Cl)Cl (stereo not given) |  | 13.1 µM (active) |
| O=C(NC1CCCCC1)c1cc(C2CC2)on1 | 90.7% |  |
